Measured values published in PubChem BioAssay AID463173 (ICCB-Longwood Screening Facility, Harvard Medical School, 2010).
In all, about 52,000 compounds went through this assay and about 1,700 (3.3%) were called active. Cut-off read from the data, not from the text of the source: active = survival mostly below about 52% (no sharp cut-off); inactive = mostly above about 56%. The full list was thinned out, with actives kept by preference.

Each compound was assayed on Wild type (assay: S. aureus survival, RN4220 and DeltatarO strains – OD600, teichoic acid synthesis inhibitors, primary screen (AID 463173)). Settings: S. aureus RN4220 wild type/DeltatarO growth, OD600, 18 h, active compounds read low, screened at 18.75 µg/mL (by protocol).
In the case of CCC(=O)Nc1ccc(CC)cc1-c1nc2ccccc2n(CC(=O)c2ccc(OC)cc2)c1=O, the survival is reported as 74% (inactive).
With Cc1c2cnn(-c3ccccc3)c(=O)c2c(C)n1C(C)C(=O)NCc1cccc(Br)c1 (stereo unspecified) the survival was 71% (inactive).
With Cc1ccc2c(c1)sc1nc(=O)n(-c3ccc(Cl)c(Cl)c3)c(=O)n12 the survival was -4% (active).
For CCC(C)NC(=O)Cn1c(=O)n(CC2CCC(C(=O)NC)CC2)c(=O)c2sccc21 (stereo unspecified), the survival was 70% (inactive).
For CCOC(=O)c1cnc2cc(C(F)(F)F)ccc2c1Nc1cc(C)ccc1OC, the survival was 67% (inactive).
Cc1ccc(CNC(=O)C(C(C)C)N2Cc3ccccc3C2=O)cc1 (stereo unspecified) was tested, and the survival was 80% (inactive).
With CCOc1ccc(-n2c(SCc3ccc(C(=O)OC)o3)nc3c([nH]c4ccccc43)c2=O)cc1 the survival was 82% (inactive).
In the case of CCOc1ccc(-c2c(C)nn3c(C)c(C(=O)NCC(C)c4ccccc4)cnc23)cc1OCC (stereo unspecified), the survival is reported as 72% (inactive).
With COc1cc2ncc(C(=O)c3ccc(C)cc3)c(N3CCCCC3)c2cc1OC the survival was 2% (active).
CCc1ccc(C2C(C(=O)Nc3ccc(Cl)cc3)=C(C)Nc3ncnn32)cc1 (stereo unspecified) was tested, and the survival was 59% (inactive).
In the case of CCOC(=O)c1ccc(N2CCN(c3cccc(Cl)c3)CC2)c(NC(=O)Nc2ccc(Cl)cc2)c1, the survival is reported as 76% (inactive).
In the case of Cc1ccc2nc(NCc3ccccc3Cl)c3nnnn3c2c1, the survival is reported as 94% (inactive).
In the case of COc1ccc(N2CCN(c3oc(/C=C/c4ccccc4OC)nc3C#N)CC2)cc1, the survival is reported as 86% (inactive).
With Cc1ccccc1Cn1c(=O)n(Cc2ccc(Cl)cc2)c(=O)c2cccnc21 the survival was 82% (inactive).
In the case of CCN1CCN(CCCNC(=O)Cn2c(-c3cccs3)cc3cc(F)ccc32)CC1, the survival is reported as 126% (inactive).
With Cc1ccc(-c2nc(CCNC(=O)C(=O)Nc3ccc(C)c(C)c3)cs2)cc1 the survival was -3% (active).
For CCCN(CCC)C(=O)CSc1c2c(nc3ccc(Cl)cc13)CCCC2, the survival was 52% (inactive).
In the case of CCOC(=O)c1ccc(N2CCN(c3ccccc3OC)CC2)c(NC(=O)Nc2ccc(CC)cc2)c1, the survival is reported as 80% (inactive).
CCOc1ccc2c(c1)[C@@H]1C=CC[C@@H]1[C@H](c1ccccc1Cl)N2 was tested, and the survival was 0% (active).
COc1ccc(C2=C(Nc3ccc(C)cc3C)c3ccccc3C2=O)cc1 was tested, and the survival was 76% (inactive).
For CCc1cccc(NC(=O)CSc2ncc3c(n2)-c2ccccc2N(Cc2ccccc2C)S3(=O)=O)c1, the survival was 0% (active).
In the case of O=C(Cn1nc(-c2ccccc2)c2c(c1=O)CCCC2)Nc1ccc(F)c(Cl)c1, the survival is reported as 44% (inactive).
Cc1ccc(NCc2cccn2-c2nnc(N3CCCCCC3)s2)cc1 was tested, and the survival was 77% (inactive).
NC(=O)CSc1oc(-c2ccco2)nc1S(=O)(=O)c1ccc(Cl)cc1 was tested, and the survival was 68% (inactive).
With CSc1ncc(C(=O)NCc2ccc(C)cc2)c(C)n1 the survival was 73% (inactive).
Cc1cccc(N2CCN(Cc3cc(=O)oc4cc(C)ccc34)CC2C)c1 (stereo unspecified) was tested, and the survival was 84% (inactive).
CC(C)c1ccc(C2=CC(c3cccc(Cl)c3)n3ncnc3N2)cc1 (stereo unspecified) was tested, and the survival was -3% (active).
With CCn1ccc2cc(S(=O)(=O)N3CCCN(C(=O)Nc4ccc(C)cc4Cl)CC3)ccc21 the survival was 63% (inactive).
With CCC(Cc1ccccc1)NC(=O)Cn1ncc2c3ccccc3n(Cc3ccccc3)c2c1=O (stereo unspecified) the survival was 80% (inactive).
For Cc1c2cnn(-c3ccccc3)c(=O)c2c(C)n1C(C)C(=O)Nc1ccccc1C(F)(F)F (stereo unspecified), the survival was 81% (inactive).
Cc1ccc(C)c(N2CCN(C(=O)C3CCN(Cc4nc(-c5cccc(Cl)c5)oc4C)CC3)CC2)c1 was tested, and the survival was 3% (active).
For CCCCc1c(C)nc2c(-c3ccc(OC)cc3)c(C)[nH]n2c1=O, the survival was 12% (active).
With COc1ccc(NC(=O)Cn2c(=O)n(CCCCCC(=O)NCc3ccc4c(c3)OCO4)c(=O)c3sccc32)cc1Cl the survival was 89% (inactive).
In the case of O=C(CC1N=C2c3ccccc3N=C(SCC(=O)Nc3ccccc3F)N2C1=O)NCc1cccs1 (stereo unspecified), the survival is reported as 73% (inactive).
In the case of CCOc1cc(CNCCSc2nnnn2C)ccc1OCc1ccc(Cl)cc1Cl, the survival is reported as -5% (active).
In the case of Cc1ccc(C(=O)c2sc(Nc3ccc(F)cc3)c(C#N)c2N)cc1, the survival is reported as 108% (inactive).
In the case of COc1ccc(C)cc1NC(=O)NCc1cccn1Cc1ccccc1, the survival is reported as 98% (inactive).
For COc1ccc(-c2nc(CSc3nnc(C)n4c3cc3oc(C)cc34)c(C)o2)cc1OC, the survival was 89% (inactive).
COC(=O)c1c(C)oc2c1cc(NS(=O)(=O)c1c(C)cc(C)cc1C)c1ccccc12 was tested, and the survival was 25% (active).
With Cc1ccc(CNC(=O)C2CCN(S(=O)(=O)N3CCC(C)CC3)CC2)cc1 the survival was 77% (inactive).
In the case of O=c1c(-c2cc(-c3ccccc3)nc3c2COc2ccc(Cl)cc2-3)coc2ccccc12, the survival is reported as 75% (inactive).
For O=C(CCS(=O)(=O)c1cccs1)Nc1ccc(C(=O)Nc2ccccc2F)cc1, the survival was 135% (inactive).
For COc1ccc(OCCCn2c(=O)oc3ccc(C)cc32)cc1, the survival was 2% (active).
In the case of O=C(OCc1cc(=O)n2nc(C3CC3)sc2n1)c1ccc(NC(=O)c2ccccc2Cl)cc1, the survival is reported as 99% (inactive).
For COc1ccc(Br)cc1C1Sc2ccccc2NC2=C1C(=O)c1ccccc12 (stereo unspecified), the survival was 41% (inactive).
CCC(=O)N1CCc2cc(CNS(=O)(=O)c3cccs3)ccc21 was tested, and the survival was 89% (inactive).
For Cc1ccc(C(=O)CC2(O)C(=O)N(CCc3ccccc3)c3ccc(Br)cc32)cc1 (stereo unspecified), the survival was 24% (inactive).
With Cc1cc(C)c2nc(NC(=O)c3ccc(S(=O)(=O)N4CCC(C)CC4)cc3)sc2c1 the survival was 79% (inactive).
With Cc1ccc2c(CNCCc3ccc(Cl)cc3)c(C(=O)O)n(Cc3ccc(F)cc3)c2c1 the survival was 4% (active).
In the case of CCOc1ccc(-c2nc(CSCC(=O)NCc3ccc(C)cc3)c(C)o2)cc1, the survival is reported as 73% (inactive).
For Cc1ccc(-c2nc(CS(=O)CC(=O)N3CCN(c4ccc(Cl)cc4)CC3)c(C)o2)cc1 (stereo unspecified), the survival was 73% (inactive).
For COc1ccc(-c2nn(C)c3sc(C(=O)NCCN(C)C)cc23)cc1OC, the survival was 82% (inactive).
CC(C)Cn1c(=O)c2sccc2n2c(CCCC(=O)NCC(C)c3ccccc3)nnc12 (stereo unspecified) was tested, and the survival was 96% (inactive).
In the case of CC1CCCCN1c1nc(-c2ccc(C(C)(C)C)cc2)nc2ccccc12 (stereo unspecified), the survival is reported as 1% (active).
With CCCCN(C)C(=O)c1ccc2c(c1)N(Cc1cccc(Cl)c1)C(=O)c1ccccc1S2=O (stereo unspecified) the survival was 124% (inactive).
CCOc1ccc(-c2c(C)nn3c(C)c(C(=O)Nc4cccc(Cl)c4C)cnc23)cc1OCC was tested, and the survival was 67% (inactive).
CCOC(=O)c1c(NC(=O)COc2cccc(C(F)(F)F)c2)sc2c1CCC(C)C2 (stereo unspecified) was tested, and the survival was 74% (inactive).
In the case of COc1ccc(N2CCN(c3ccc(-c4nc(-c5cccc(C)c5)no4)cc3[N+](=O)[O-])CC2)cc1, the survival is reported as 89% (inactive).
With CCOc1ccc(-c2nnc(SCC(=O)c3ccc(F)cc3)n2-c2ccccc2)cc1 the survival was 153% (inactive).
For Cc1ccc(C)c(NC(=O)CN2C(=O)C(C)(C)c3ccccc32)c1, the survival was 76% (inactive).
CCn1ccc2cc(S(=O)(=O)N3CCCN(C(=O)NCC(=O)OC)CC3)ccc21 was tested, and the survival was 128% (inactive).
In the case of CCOc1ccc(C(c2c(O)cc(C)n(Cc3ccco3)c2=O)N2CCN(C)CC2)cc1 (stereo unspecified), the survival is reported as 66% (inactive).
In the case of Cc1csc2nc(COC(=O)c3cccc(NC(=O)c4cccc(Cl)c4)c3)cc(=O)n12, the survival is reported as -1% (active).
CCOC(=O)c1cccnc1SCC(=O)N(CC)c1cccc(C)c1 was tested, and the survival was 70% (inactive).
In the case of Cc1cccc(CCn2c(=O)c3ccccc3n(Cc3ccccc3C)c2=O)c1, the survival is reported as 59% (inactive).
With O=C(CSc1nc2c([nH]c3ccccc32)c(=O)n1-c1ccccc1)NCc1ccc(F)cc1 the survival was 87% (inactive).
With CCCCCSc1nc2sc3c(c2c(=O)n1-c1ccc(OC)cc1)CCN(C(C)=O)C3 the survival was -21% (active).
With CCCCSc1nnc2c(n1)OC(c1ccc(Br)s1)Nc1ccccc1-2 (stereo unspecified) the survival was 9% (active).
For CCN(CC)C(=O)Cn1c(=O)cc(C)c2c(C)nn(-c3cccc(Cl)c3C)c21, the survival was 85% (inactive).
For COc1cc(NC(=O)Cn2cc(S(=O)(=O)c3ccccc3)c(=O)c3ccccc32)cc(OC)c1, the survival was 78% (inactive).
CCCOc1ccccc1C(=O)N1CCC(c2nc3ccccc3s2)CC1 was tested, and the survival was 68% (inactive).
CC(C)(C)c1ccc(C(=O)N2CCCC(c3nc4c(nnn4Cc4cccc(F)c4)c(=O)[nH]3)C2)cc1 (stereo unspecified) was tested, and the survival was 17% (inactive).
CC(=O)c1ccc(C(=O)N(Cc2cccnc2)c2nc3c(Cl)cccc3s2)cc1 was tested, and the survival was 119% (inactive).
With Brc1cccc(-c2nnn3c2nc(N2CCCCC2)c2ccccc23)c1 the survival was 76% (inactive).
In the case of Cc1cc(C)cc(OCC(=O)Nc2ccc(-c3nc4ccccc4s3)cc2)c1, the survival is reported as 88% (inactive).
For O=C(CSc1nc2c(c(=O)[nH]1)CCC2)Nc1cc(C(F)(F)F)ccc1Cl, the survival was 85% (inactive).
In the case of Cc1ccc(C)c(CN2C(=O)c3ccccc3Sc3ccc(C(=O)NCc4ccco4)cc32)c1, the survival is reported as -1% (active).
In the case of CCCCn1c(NCc2ccc(OC)cc2O)nc2ccccc21, the survival is reported as 88% (inactive).
In the case of COc1ccc(NC(=O)c2ccc(-c3cccc(Cl)c3C)o2)cc1, the survival is reported as 44% (inactive).
CCOc1ccc(NC(=O)CSc2ncc3c(n2)-c2cc(Cl)ccc2N(C)S3(=O)=O)cc1 was tested, and the survival was -3% (active).
In the case of COc1ccc(OC)c(NC(=O)CSC2=Nc3ccccc3C3=NC(CCC(=O)NCCc4ccccc4)C(=O)N23)c1 (stereo unspecified), the survival is reported as 73% (inactive).
With Cc1ccc(Sc2c(C)nn(-c3ccccc3)c2OC(=O)C(C)(C)C)cc1 the survival was -6% (active).
In the case of c1ccc(N2CCN(Cc3nnc(-c4ccc5c(c4)OCO5)o3)CC2)cc1, the survival is reported as 81% (inactive).
With COc1ccc(S(=O)(=O)c2cc3cc(OC)ccc3oc2=O)cc1 the survival was 76% (inactive).
For CCC(CC)C(=O)Nc1cc(-c2cn3cccnc3n2)ccc1OC, the survival was 117% (inactive).
In the case of COc1ccc(-c2c3c(=O)n(C)c(=O)n(C)c3c3n2-c2ccccc2NC3c2ccccc2OC)cc1 (stereo unspecified), the survival is reported as 64% (inactive).
With COc1ccccc1NC(=O)c1c(NC(=O)Cc2ccccc2)sc2c1CCC(C(C)(C)C)C2 (stereo unspecified) the survival was 102% (inactive).
For COc1ccc(-n2nc(-c3ccc(C)cc3)c3cnc4cc(F)c(F)cc4c32)cc1, the survival was 85% (inactive).
In the case of Cn1ncc2c(NCc3ccc(Cl)cc3)ncnc21, the survival is reported as 75% (inactive).
With CC1=C(C(=O)OCC2CCCCC2)C(c2cccc(Cl)c2Cl)CC(=O)N1 (stereo unspecified) the survival was 76% (inactive).
With CCc1nn(CC(=O)NC(C)c2ccccc2)c(=O)c2cc3sccc3n12 (stereo unspecified) the survival was 91% (inactive).
